# Compound activity deposited in PubChem BioAssay by several laboratories.
# SRC3 inh: human NCOA3 inhibition; HEK293 GAL4-SRC3 luciferase reporter, luminescence; inhibition, % at 3.6 µM; 360,000 compounds, 0.17% hits; AID 588352;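 active = inhibition above a per-campaign cutoff, the mean of all compounds plus 3 SD, cut at about 60% in these data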;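 also: 0% = DMSO-treated cells and 100% = gossypol-treated cells at 36 µM; higher means less SRC3-driven luciferase light from the GAL4 reporter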
# LRH-1 inv ag: suppresses constitutive activity of human LRH-1. O00482. HEK293T StAR-luciferase reporter, LRH-1 transfected, 24 h. inhibition, % at 3.6 µM. 360,000 compounds, 0.13% hits;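 active = inhibition above the mean inhibition of all tested compounds plus 3 SD, cut at about 73% in these data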;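 also: 0% = DMSO wells and 100% = reporter-only cells lacking LRH-1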
# Gli-Sufu antag: antagonists of Gli-Sufu signaling. 340,000 compounds, 0.74% hits. inhibition, % at 5 µM. Sufu-KO-LIGHT fibroblasts, Gli luciferase reporter luminescence;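 active = inhibition above about 55%, limit read from the data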;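 also: 0% = DMSO-treated cells and 100% = wells with medium but no cells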
# NCOA1 inh: inhibitors of human steroid receptor coactivator 1 (SRC1); AID 588354; inhibition, % at 3.6 µM; HEK293 GAL4-SRC1 luciferase reporter, luminescence; 360,000 compounds, 0.12% hits; Q15788;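 active = inhibition above the campaign mean plus 3 SD, with each screening campaign given its own cutoff, cut at about 60% in these data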;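 also: 0% = DMSO treated cells and 100% = gossypol at 36 µM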
# COUP-TFII inh: NR2F2 (human) inhibition, primary screen | P24468 | HEK293T NGFI-A luciferase reporter, luminescence | inhibition, % at 8.6 µM | 370,000 compounds, 0.7% hits;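 active = inhibition above a per-plate cutoff, mean inhibition of test wells between control levels plus 3 SD, cut at about 38% in these data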;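 also: cells cotransfected with COUP-TFII expression vector driving the NGFI-A reporter; 0% = median of COUP-TF2 test wells and 100% = reporter-only cells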
# Target sequence (P24468 whole entry, looked up): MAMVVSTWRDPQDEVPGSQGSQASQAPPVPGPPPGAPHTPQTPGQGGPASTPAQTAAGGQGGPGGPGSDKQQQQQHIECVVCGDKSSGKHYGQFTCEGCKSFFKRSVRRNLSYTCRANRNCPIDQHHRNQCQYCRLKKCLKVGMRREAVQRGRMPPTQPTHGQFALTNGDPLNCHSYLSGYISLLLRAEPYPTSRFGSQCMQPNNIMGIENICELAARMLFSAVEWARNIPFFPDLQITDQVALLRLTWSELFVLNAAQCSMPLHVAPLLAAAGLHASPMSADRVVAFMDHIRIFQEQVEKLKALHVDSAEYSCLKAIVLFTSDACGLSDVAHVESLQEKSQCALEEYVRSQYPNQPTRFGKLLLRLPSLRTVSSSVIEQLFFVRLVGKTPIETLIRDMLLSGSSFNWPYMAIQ
# NCOA2 inhibitor: human SRC2 (NCOA2) inhibition; HEK293 GAL4-SRC2 luciferase reporter, luminescence; inhibition, % at 9 µM; 370,000 compounds, 0.17% hits;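 active = inhibition above the mean inhibition of all tested compounds plus 3 SD, set per campaign, cut at about 52% in these data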;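 also: 0% = DMSO treated cells and 100% = cells given Gossypol at 36 µM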
# Gli-Sufu confirm: confirmation of Gli-SUFU pathway antagonists | shares compounds with Gli-Sufu antag | Sufu-KO-LIGHT cells, Gli luciferase reporter, luminescence | inhibition, % at 5 µM | 2,500 compounds, 40% hits | AID 602428;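 active = mean inhibition at 5 µM reaching about 45%, limit read from the data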;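 also: plate controls were DMSO-treated cells for no effect and wells lacking cells for full effect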
# Gli cytotox: counter-screen for Gli-SUFU antagonists: cytotoxicity; 2,500 compounds, 32% hits; Sufu-KO-LIGHT cells cytotoxicity, ATP luminescence; AID 651994; shares compounds with Gli-Sufu antag; cytotoxicity, % at 5 µM;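 active = mean cytotoxicity at 5 µM above about 25%, limit read from the data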;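 also: cells exposed to compound overnight for roughly 16 to 18 hours; plate controls were DMSO wells with cells for no effect and medium without cells for full effect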
# Wnt3a cs: Wnt3a reporter inhibition counter-screen. Wnt-LIGHT cells, Wnt3a-driven luciferase reporter, luminescence. inhibition, % at 6.25 µM. 2,500 compounds, 20% hits. shares compounds with Gli-Sufu antag;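 active = mean inhibition above about 25%, limit read from the data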
# The depositor's hits bear a star; . = no result given. This is a sample that favours compounds with a hit; in the whole collection about 1.3% have one here.
SMILES,SRC3 inh,LRH-1 inv ag,Gli-Sufu antag,NCOA1 inh,COUP-TFII inh,NCOA2 inhibitor,Gli-Sufu confirm,Gli cytotox,Wnt3a cs
C[C@H]1CN=C(N(C)C)N1CCCCc1ccccc1,13,-4,2,-3,3,-34,.,.,.
O=c1c(N=Nc2ccc(O)cc2)c(-c2ccccc2)[nH]n1-c1ccc([N+](=O)[O-])cc1,-21,22,53,1,-14,13,35,11,67*
O=C(Nc1ccccc1)C1=C[C@H](C2CCCCC2)C[C@H](OCCCCO)O1,2,-8,62*,-24,12,-10,82*,4,-46
O=S(=O)(c1ccc2ccccc2c1)N1CCN(C(=S)Nc2ccc(F)c(Cl)c2)CC1,14,8,99*,1,7,-6,15,4,-4
CCN(Cc1ccncc1)C(=O)C1CCN(S(=O)(=O)c2cccs2)CC1,7,18,99*,-8,10,6,13,18,10
CC(CCc1ccccc1)NC(=O)C1CC1 (stereo not drawn),-11,11,61*,-5,10,-11,6,8,6
COc1cccc(/C=N/Nc2cc(-n3nc(C)cc3-c3ccccc3)ncn2)c1O,39,1,41,5,-8,12,.,.,.
Cc1ccc(NS(=O)(=O)c2cc([N+](=O)[O-])ccc2NNC(=S)Nc2cc(C)ccc2C)c(C)c1,23,6,62*,19,9,17,51*,4,62*
COC(=O)C1CCC(CNC(=O)C(Cc2ccc3c(c2)OCO3)NC(C)=O)CC1 (stereo not drawn),.,.,.,.,-10,-14,.,.,.
CCNc1nc(OC)nc(N(OC)S(=O)(=O)c2ccc(C)cc2)n1,-5,-5,53,-16,6,-42,24,5,-22
CCCOc1nc2c(c(=O)n(C)c(=O)n2C)n1Cc1cccc2ccccc12,27,1,57*,2,29,-6,58*,40*,9
O=C(NC1CCCCC1)C1CCCN(S(=O)(=O)c2ccc(F)cc2)C1 (stereo not drawn),8,8,-14,6,1,6,.,.,.
O=[N+]([O-])c1ccc(NN=Cc2ccccc2O)nc1,17,2,22,-18,-16,-3,.,.,.
COc1cc2nc(=S)n3[nH]c(CCn4nc(C)cc4C)nc3c2cc1OC,-18,1,68*,1,20,-20,40,13,5
C=CCSc1nnc(NC(=O)c2cccc(S(=O)(=O)N(C)c3ccccc3)c2)s1,10,-7,74*,-4,11,-4,12,17,-9
COc1cc2c(c3c1c(=O)c1ccccc1n3C)C=CC(C)(C)O2,.,.,.,.,7,-13,.,.,.
COC(=O)[C@]12C[C@H](CC(=O)NCCCCc3ccccc3)C(=O)N(Cc3ccc4c(c3)OCO4)C1=C[C@H](C(C)C)O[C@@H]2C1CC1,.,.,.,.,21,16,.,.,.
CSc1nnc2c(n1)C[C@H](c1ccccc1)[C@@H](C)[C@@H](C(=O)N1CCCC1)C2,.,.,.,.,3,23,.,.,.
O=C(/C=C/c1ccco1)Nc1nc(-c2ccccc2)cs1,-18,-42,-19,-23,-17,-3,.,.,.
O=[N+]([O-])c1ccc(N2CCN(C(=S)NCc3ccc(Cl)cc3)CC2)cc1,17,15,58*,-16,24,24,43,8,-57
Cc1c(C(=O)N2CCCCCC2)c(S(=O)(=O)Nc2ccccc2F)c(C)n1C,9,-4,51,13,0,5,24,20,8
CCOc1ccc(/C=C2\SC(=S)N(CCC(=O)N(CCO)c3ccccc3)C2=O)cc1,-6,-4,51,2,3,17,18,23,-11
Cc1ccccc1NC(=O)COC(=O)C1=COCCO1,-33,18,-12,3,-6,-13,.,.,.
COc1cccc(S(=O)(=O)Nc2ccc(C(=O)Nc3ccncc3)cc2)c1,25,1,0,-112,-12,5,.,.,.
C=Cc1ccc(Cn2c(=O)n(C)c(=O)c3sccc32)cc1,24,10,54,2,6,16,35,16,4
SMILES,SRC3 inh,LRH-1 inv ag,Gli-Sufu antag,NCOA1 inh,COUP-TFII inh,NCOA2 inhibitor,Gli-Sufu confirm,Gli cytotox,Wnt3a cs
CCN(C)C(=O)CN1C(=O)C2CCCCN2C(=O)c2ccccc21 (stereo not drawn),.,.,.,.,8,15,.,.,.
C[C@H]1CN([C@@H](C)CO)C(=O)CCCn2nncc2CO[C@@H]1CN(C)Cc1ccc2cccnc2c1,.,.,.,.,5,21,.,.,.
O=C(CN1CCN(Cc2ccccc2)CC1)N/N=C\c1ccccc1[N+](=O)[O-],.,.,.,.,11,-35,.,.,.
CCCCCCCCN1C(=O)[C@@H](CC(=O)NCCc2ccccc2OC)C[C@@]2(C(=O)OC)C1=C[C@H](C(C)(C)C)O[C@@H]2C,.,.,.,.,-5,-16,.,.,.
CC(=O)O[C@@H]1CCC[C@@]2(C(=O)Nc3ccccc32)[C@H]1NC(=O)C(C)C,.,.,.,.,-14,0,.,.,.
COC(=O)C1=C(C)N(Cc2ccccc2C(F)(F)F)C(=NCC2CC2)NC1c1ccc(F)cc1 (stereo not drawn),.,.,.,.,0,3,.,.,.
O=C(Cc1ncc(C(F)(F)F)cc1Cl)NCCc1ccccn1,-3,-8,55*,-9,12,-4,22,12,1
O=C(NCc1ccco1)OC1CCC12CCC(c1ccccc1)CC2 (stereo not drawn),.,.,.,.,27,.,.,.,.
COc1ccc(NC(=O)COCC(=O)Nc2ccc(C)cc2)cc1,15,13,54,11,-2,0,21,13,-2
COC(=O)[C@]12C[C@H](CC(=O)NCCC(C)C)C(=O)N(CCC3=CCCCC3)C1=C[C@H](C1CCCC1)O[C@@H]2C,.,.,.,.,-7,2,.,.,.
CCCCCc1cccc2[nH]cc(-c3ccccc3)c12,.,.,.,.,12,8,.,.,.
O=C(Cn1ccc([N+](=O)[O-])n1)c1ccccc1,11,-13,51,2,-1,-5,8,21,-5
CN(C[C@@H](Cc1cccc2ccccc12)N(C[C@H](Cc1ccccc1)N(CCc1ccccc1)N=O)N=O)N=O,1,7,60*,9,8,5,7,10,-12
COC(=O)[C@]12C[C@H](CC(=O)NCc3cccc(C(F)(F)F)c3)C(=O)N(Cc3ccco3)C1=C[C@H](COCc1ccccc1)O[C@@H]2C,.,.,.,.,16,6,.,.,.
Cc1ccc(Nc2nc(-c3c(C)nc4ncccn34)cs2)cc1,14,4,57*,-29,-108,6,64*,62*,-61
